According to PubChem BioAssay (NCATS):
Inconclusive results are not listed. A call without a number means that no potency is given here. The source made the active and inactive calls. Calls come from the whole dose curve; as a rule, active = well fitted cell-killing curve with a large enough effect; inconclusive = small, poorly fitted or top-dose-only effect, or effect the other way; inactive = no such curve, though single readings can be large or run the other way.

Experiment: Viability qHTS for spleen associated tyrosine kinase inhibitor (SYKi) naive MV4-11 cells (AID 1963823); note: nearly all actives have a fitted effect of over 40% in size
How it was run: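 Luminescence from CellTiter-Glo, developed 10 min at room temperature, gave viability of MV4-11 cells never exposed to SYK inhibitor. Cells (500/well) had been incubated with compounds for 72 hr under standard culture conditions.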
Potency is the fitted concentration of half-maximal effect.

**Q.** Which Potency does the source give for `C=C1/C(=C/C=C2\CCC[C@@]3(C)C2CCC3[C@H](C)/C=C/[C@@H](O)C2CC2)C[C@@H](O)C[C@@H]1O` (stereo partly specified) here?
**A.** inactive

**Q.** For `O=C(O)c1ccncc1Nc1nn(CCN2CCC(F)(F)CC2)c2ccc(F)cc12`, which Potency is on record?
**A.** inactive

**Q.** With `CC1=C2C3OC(=O)C(C)C3(O)CCC2(C)CCC1=O` (stereo unspecified) as the compound, how does the Potency read?
**A.** inactive

**Q.** Which Potency does the source give for `CC(C)=CCC[C@](C)(O)[C@H]1CC[C@]2(C)[C@@H]1[C@H](O)CC1[C@@]3(C)CC[C@H](O)C(C)(C)[C@@H]3[C@@H](O[C@@H]3O[C@H](CO)[C@@H](O)[C@H](O)[C@H]3O[C@@H]3O[C@H](CO)[C@@H](O)[C@H](O)[C@H]3O)C[C@]12C` (stereo partly specified) here?
**A.** inactive

**Q.** For `COc1ccc(NC(=O)C2C[C@H](C)CC[C@H]2C(C)C)cc1` (stereo partly specified), which Potency is on record?
**A.** inactive

**Q.** With `CCc1cc(CC[C@]2(C3CCCC3)CC(O)=C(Cc3nc4nc(C)cc(C)n4n3)C(=O)O2)cc(CC)n1` as the compound, how does the Potency read?
**A.** 10.3 µM (active)

**Q.** With `C[C@H]1C[C@H]2[C@@H]3CCC4=CC(=O)C=C[C@]4(C)[C@@]3(F)[C@@H](O)C[C@]2(C)[C@@]1(O)C(=O)COP(=O)(O)O` as the compound, how does the Potency read?
**A.** inactive

**Q.** Which Potency does the source give for `COc1cc(C(C)=O)c(OC)c2c1OC(C)(C)C=C2` here?
**A.** inactive

**Q.** For `COc1ccc2c(c1)C[C@H](C(=O)Nc1ccc(-c3cn[nH]c3)cc1OCCN(C)C)CO2`, which Potency is on record?
**A.** 0.651 µM (active)

**Q.** Which Potency does the source give for `CC(C)C1NC(=O)CNC(=O)C2CCCN2C(=O)C(Cc2c[nH]c3ccccc23)NC(=O)CNC(=O)C(Cc2ccc(O)cc2)NC(=O)CNC1=O` (stereo unspecified) here?
**A.** inactive

**Q.** Which Potency does the source give for `COC(=O)C1=C(C)NC(C)=C(C(=O)OCCN(C)Cc2ccccc2)C1c1cccc([N+](=O)[O-])c1` (stereo unspecified) here?
**A.** 11.9 µM (active)
